# An excerpt weighted towards active compounds, which were near 9.2% of everything screened.
# NPC1 prom act: NPC1 promoter activation; AID 485313; Huh7 NPC1 promoter luciferase reporter, 24 h; Potency, µM (series often up to 9.22 µM), without a hit: at the highest dose activation, actives largely listed as activators; 2.4% of 320,000 active; also: % of control where 0% means no effect; nearly all actives have a fitted effect of over 60% in size
#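 In 1536-well qHTS, Huh7 cells harboring an NPC1 promoter–luciferase construct received compound for 24 h; activation was quantified by luminescence following luciferase reagent addition.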
# Rab9 promoter act: activates the Rab9 promoter | 2.8% of 320,000 active | Potency, µM (series often up to 9.22 µM), inactives show top-dose activation, negative = inhibition, most hits filed as activators | Huh7 Rab9 promoter-luciferase reporter, luminescence, 24 h; also: % of control where 0% means no effect; nearly all actives have a fitted effect of over 60% in size
#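 Luciferase signal after 10 min detection reagent at ambient indicates Rab9 promoter upregulation; stably transfected Huh7 cells were treated 24 h with compound in DMSO at 37 °C, 5% CO2.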
# FLuc modulator: firefly luciferase modulation, counter-screen for miR-21 project. 6.9% of 360,000 active. purified FLuc, Km substrates, luminescence inhibition. AID 588342. P08659. Potency, µM (top dose mostly 57.5 µM), for inactives: top-dose activity change, negative = inhibition, actives largely listed as inhibitors;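 also: plate controls were vehicle for no effect and reference inhibitor for full effect; nearly all actives have a fitted effect of over 55% in size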
# Target sequence (P08659 whole entry, looked up): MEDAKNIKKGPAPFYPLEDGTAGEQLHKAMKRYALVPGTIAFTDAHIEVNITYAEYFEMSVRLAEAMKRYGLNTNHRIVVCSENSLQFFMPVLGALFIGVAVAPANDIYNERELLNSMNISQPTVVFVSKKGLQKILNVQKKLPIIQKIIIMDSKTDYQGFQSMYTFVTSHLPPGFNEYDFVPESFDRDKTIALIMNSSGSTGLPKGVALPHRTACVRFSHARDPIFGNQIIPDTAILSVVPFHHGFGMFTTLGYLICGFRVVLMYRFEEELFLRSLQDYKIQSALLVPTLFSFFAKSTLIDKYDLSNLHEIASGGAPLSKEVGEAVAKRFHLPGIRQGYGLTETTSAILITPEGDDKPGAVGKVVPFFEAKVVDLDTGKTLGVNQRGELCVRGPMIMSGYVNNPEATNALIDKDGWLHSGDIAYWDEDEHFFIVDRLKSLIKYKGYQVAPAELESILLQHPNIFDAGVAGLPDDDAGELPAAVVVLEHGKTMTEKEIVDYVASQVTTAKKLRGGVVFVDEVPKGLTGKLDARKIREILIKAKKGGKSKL
#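 Purified P. pyralis luciferase, 10 nM final, with Km-level 10 uM D-luciferin and 10 uM ATP in 50 mM Tris acetate pH 7.5, 10 mM Mg acetate, 0.01% Tween-20, 0.05% BSA; 6-point qHTS titration about 60 µM downward; luminescence read.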
# SMN2 splice enh: enhancers of SMN2 splice variant expression; HEK293 SMN2-luciferase splicing reporter, luminescence, 30-36 h; Potency, µM (top dose mostly 46.1 µM), for the others: top-dose activity change, positive = activation, actives largely listed as activators; 2.8% of 210,000 active; AID 1458; also: % of control where 0% means no effect; nearly all actives have a fitted effect of over 55% in size
#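 HEK293 cells carry an SMN2 minigene-luciferase reporter in which exon 7 inclusion puts luciferase in frame. Cells were seeded at 2000 cells/well, attached for 10-12 hours, then exposed to compounds for 30-36 hours at 37C before ONE-Glo luminescence.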
# ELG1 repair inh: inhibitors of ELG1-dependent DNA repair in HEK293T cells. Potency, µM (highest dose often 46.1 µM), without a hit: at the top dose activity change, negative = inhibition, usual class: inhibitors. HEK293T ELG1-luciferase reporter, luminescence, 16 h; DNA damage induced by 5-fluorouridine. AID 504467. 2.3% of 330,000 active; also: % is scaled to controls: 0 for no effect and ±100 for the full control effect; nearly all actives have a fitted effect of over 55% in size
#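 In this reporter screen, reduction of luminescence relative to DMSO vehicle indicated activity. Compounds and 5-fluorouridine were added together to 2,000 cells per well, incubated for 16 hr at 37 °C, then developed with ONE-Glo.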
# ELG1 genotox: induces genotoxicity in HEK293T cells with luciferase-tagged ELG1; HEK293T ELG1-luciferase reporter, luminescence, 16 h; Potency, µM (titrated, usually from 46 µM), for the others: at the top dose activity change, positive = activation, actives largely listed as activators; 1.3% of 330,000 active; AID 504466; also: % of control where 0% means no effect; nearly all actives have a fitted effect of over 60% in size
#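 16 hr compound incubation (37 °C, 5% CO2) of HEK293T cells carrying luciferase-tagged ELG1; luciferase then measured by ONE-Glo luminescence after 30 min at RT.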
# Active calls of the source: *; ? = inconclusive; / = not tested or not shown; [ ] = remark or other dose. Calls follow the shape of the dose curve; as a rule, active = well fitted curve in the direction sought with a large enough effect; inconclusive = small, poorly fitted or top-dose-only effect, or another doubt; inactive = no such curve, though single readings can be large; an effect the other way counts as inactive or inconclusive. Potency is read from the fitted curve at half-maximal effect.
SMILES,NPC1 prom act,Rab9 promoter act,FLuc modulator,SMN2 splice enh,ELG1 repair inh,ELG1 genotox
CCc1cc2c(=O)c(-c3ccc4c(c3)OCCO4)coc2cc1OS(C)(=O)=O,2.8µM*,3.5µM*,4.8µM*,22µM*,?,7%
O=C(Nc1nc(-c2cccs2)cs1)c1ccc(S(=O)(=O)N2CCCC2)cc1,0%,-1%,-1%,/,16µM*,-14%
CCOC(=O)C1=C(COC(=O)CCC(=O)c2ccc(C)cc2)NC(=O)NC1C (stereo not given),1%,-7%,2%,/,18%,-2%
O=C(NCCC1=CCCCC1)c1cnsn1,27%,?,?,26%,?,16µM*
Nc1ccc(C(=O)N/N=C/c2cn(Cc3ccccc3F)c3ccccc23)cc1,0%,-1%,24µM*,/,0%,-5%
COc1ccc(CNC(=O)c2cc(Nc3ccc(C)cc3C)nc3ccccc23)cc1,/,/,8.5µM*,-11%,/,/
COc1ccc(C(=O)O/N=C(\N)c2ccc(Br)cc2)cc1,?,?,3µM*,/,?,16%
O=C(Nc1ccc(S(=O)(=O)N2CCCCC2)cc1)c1ccncc1,-3%,-6%,-1%,/,?,0%
O=C(CNC(=O)c1ccco1)NCC(=O)OCc1c(F)cccc1Cl,-2%,11%,5%,/,-7%,3%
COc1ccc(Oc2ccc(C(F)(F)F)cc2NC(=O)c2ccc(OC)cc2)cc1,-3%,-5%,-2%,/,-29%,-4%
COc1ccc(/C=N/NC(=O)C(C)Sc2ccccn2)cc1[N+](=O)[O-] (stereo not given),1%,-9%,-6%,-25%,-10%,0%
O=C(CNCc1ccccc1)Nc1ccc(Cl)cc1,?,25%,?,/,25%,17%
CCCCOC(=O)c1ccc(NC(=O)c2nn(C)cc2Br)cc1,7%,5%,21µM*,9%,3%,21%
COc1cccc(CN(C)C(=O)CCN=C2NS(=O)(=O)c3ccccc32)c1,/,/,/,/,?,0%
CCc1ccc(CNc2ccc3c(c2)ncn3C(C)(C)C)cc1,3.2µM*,4µM*,6µM*,16µM*,?,?
CCn1c(-c2ccccc2)csc1=Nc1ccc(S(=O)(=O)O)cc1,?,?,3.8µM*,-18%,6%,0%
O=c1oc2ccccc2cc1-c1nc(-c2cccc(Cl)c2)cs1,/,/,3%,/,/,/
CCN=c1scc(C)n1/N=C/c1cc(Br)c(O)c(OC)c1,0%,1%,?,?,5.8µM*,6%
C#CC(=O)N(c1cccc(OC)c1)C(C(=O)NC1CCCC1)c1cccs1 (stereo not given),-49%,-53%,0%,-85%,21µM*,6%
CCOC(=O)c1nnn(CC(=O)N2N=C(c3ccccc3)CC2c2ccccc2)c1C(=O)OCC (stereo not given),-1%,-4%,2%,-21%,8%,1%
Cc1cc([N+](=O)[O-])ccc1NC(=O)CSc1nnc(C)n1C,-3%,4%,-2%,/,?,-1%
COc1ccc(NC(=O)c2sc(SCc3ccccc3)nc2N)cc1,16%,19%,?,-1%,3%,-3%
N/C(=N\OC(=O)Cc1ccccc1[N+](=O)[O-])c1cccc(Br)c1,-2%,1%,?,/,19%,3%
CCn1c(C)nc2cc(-c3nc4n(n3)Cc3ccccc3-4)ccc21,-48%,-43%,0.024µM*,-65%,?,-19%
Cc1ccc2[nH]c3c(c2c1)CCCC3NC(=O)CCl (stereo not given),-20%,-26%,1%,/,18µM*,-13%
CN1C(=O)/C(=C/c2cccc([N+](=O)[O-])c2)C(=O)N1c1ccccc1,-2%,-2%,15µM*,/,?,?
COc1ccccc1C(=O)NC(=S)Nc1cccnc1Cl,1.1µM*,1µM*,2.4µM*,/,?,0.82µM*

# Screening data (PubChem)
